Reference: PubChem BioAssay AID1345085 (National Center for Advancing Translational Sciences (NCATS), 2018)
Results filed as inconclusive are left out. Activity calls are given as the source filed them. Calls follow the shape of the dose curve; as a rule, active = well fitted cell-killing curve with a large enough effect; inconclusive = small, poorly fitted or top-dose-only effect, or effect the other way; inactive = no such curve, though single readings can be large or run the other way.

Each compound was assayed on Es-2 (assay: Confirmatory qHTS for gynecologic anti-cancer compounds from libraries of approved drugs and bioactive compounds). Details: gynecologic cancer cell panel viability, ATPlite luminescence, 48 h; series mostly up to 57.6 µM.
Summary of the method: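 ATP-based luminescent viability (ATPlite) after 48 h drug treatment at 37 °C, 5% CO2, across 57.5 uM–0.977 nM in 1:3 steps. Cells seeded at 1,000 per well 16 h beforehand; IC50 values computed, HEK 293T as selectivity control.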
% is scaled to controls: 0 for no effect and ±100 for the full control effect; potency is read from the fitted curve at half-maximal effect.
Also: nearly all actives have a fitted effect of over 55% in size.

Structure (SMILES) | Potency | activity change, negative = viability loss
O=c1[nH]c(=O)n([C@H]2C[C@H](O)[C@@H](CO)O2)cc1Br | inactive | –
Cc1ccc(C(=O)N(CCCN)C(c2nc3cc(Cl)ccc3c(=O)n2Cc2ccccc2)C(C)C)cc1 (stereo not given) | 3.85 µM (active) | –
CCCCc1oc2ccccc2c1C(=O)c1cc(I)c(OCCN(CC)CC)c(I)c1 | 70.8 µM (active) | –
CN1CCN(Cc2ccc(NC(=O)Nc3ccc(Oc4cc(NC(=O)C5CC5)ncn4)cc3)cc2C(F)(F)F)CC1 | 0.544 µM (active) | –
CCCCN(CCCC)C(=O)CN1C[C@H](c2ccc3c(c2)OCO3)[C@@H](C(=O)O)[C@@H]1c1ccc(OC)cc1 | inactive | –
CC[C@H](Nc1ncnc2nc[nH]c12)c1nc2cccc(F)c2c(=O)n1-c1ccccc1 | – | 8.76% [at 10.7 µM] (inactive)
COc1cccc2c1C(=O)c1c(O)c3c(c(O)c1C2=O)C[C@@](O)(C(=O)CO)C[C@@H]3O[C@H]1C[C@H](N)[C@H](O)[C@H](C)O1 | 1.72 µM (active) | –
Cc1cc(Nc2nc(N[C@@H](C)c3ccc(F)cc3)c(C#N)cc2F)n[nH]1 | 21.7 µM (active) | –
COc1cc(Nc2c(C#N)cnc3cc(OCCCN4CCN(C)CC4)c(OC)cc23)c(Cl)cc1Cl | 21.7 µM (active) | –
NCCOc1cc(C(=O)Nc2cc(OCCN)c3ccccc3n2)nc(C(=O)Nc2cc(OCCN)c3ccccc3n2)c1 | inactive | –
